Test results as given in PubChem BioAssay (NCATS).
Results filed as inconclusive are left out. Entries that show only a call come without a potency. Calls of active or inactive are those of the source. The call rests on the fitted dose curve; in most records, active means well fitted inhibition curve with a large enough effect; inconclusive means small, poorly fitted or top-dose-only effect; inactive means no such curve, though single readings can be large or run the other way.

Tests used:
[1] = test system: Zika virus NS2B-NS3 protease (unlinked complex); assay: Primary screen GU Rhodamine qHTS for Zika virus inhibitors: Unlinked NS2B-NS3 protease assay (AID 1347159); further: nearly all actives have a fitted effect of over 60% in size
Summary of the method: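 Noncovalent NS2B hydrophilic domain–NS3 protease domain complex (25 nM) preincubated 15 min at room temperature with compounds (up to 114 microM) in 10 mM Tris-HCl pH 8.0, 0.01% Tween 20; 1.5 microM Rhodamine110 substrate added, fluorescence change over 15 min fitted to Hill equation.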

[2] = test system: Zika virus NS2B-NS3 protease (linked construct); assay: Primary screen NINDS Rhodamine qHTS for Zika virus inhibitors (AID 1347160); further: nearly all actives have a fitted effect of over 55% in size
Summary of the method: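 Purified linked NS2B-NS3 protease (NS2B hydrophilic domain joined to NS3 protease by flexible linker), 25 nM in 10 mM Tris-HCl pH 8.0, 0.01% Tween 20. Compounds titrated, 15 min preincubation at room temperature; 1.5 microM Rhodamine110 substrate, FITC fluorescence change over 15 min.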
Potency means the concentration at half of the fitted maximal effect.

Row | SMILES | Potency [1] | Potency [2]
1 | CS(=O)(=O)N1CCC(NC(=O)c2[nH]ncc2NC(=O)c2c(Cl)cccc2Cl)CC1 | inactive | inactive
2 | O=C1CC2(CCCC2)[C@H](O)C(=O)N1CCCCN1CCN(c2ncccn2)CC1 | inactive | inactive
3 | C[C@@H]1CC[C@]2(C(=O)O[C@@H]3O[C@H](CO)[C@@H](O)[C@H](O)[C@H]3O)CC[C@]3(C)C(=CCC4[C@@]5(C)C[C@@H](O)[C@H](O)[C@](C)(C(=O)O)C5CC[C@]43C)[C@@H]2[C@]1(C)O (some centres undefined) | inactive | inactive
4 | CC(CCC1(O)OC2CC3C4CCC5CC(O[C@@H]6O[C@H](CO)[C@@H](O)[C@H](O)[C@H]6O[C@@H]6O[C@@H](C)[C@H](O)[C@@H](O)[C@H]6O)C(O)CC5(C)C4CCC3(C)C2C1C)CO[C@@H]1O[C@H](CO)[C@@H](O)[C@H](O)[C@H]1O (some centres undefined) | inactive | inactive
5 | CC(C)S(=O)(=O)N[C@H]1CCOC[C@@H]1c1ccc(-c2ccc(C#N)s2)cc1 | inactive | inactive
6 | CC(C)[C@H]1CC[C@@]2(O)COC(=O)[C@H]2[C@@H]1/C=C(\CO)C(=O)O | inactive | inactive
7 | C[C@H]1C(=O)N2c3ccccc3[C@@]3(O)C[C@@H]4C(=O)N[C@](C)(c5nc6ccccc6c(=O)n54)N1[C@@H]23 | inactive | inactive
8 | Cn1cc(S(=O)(=O)c2ccc(Cl)cc2)c2cccc(N3CCNCC3)c21 | inactive | inactive
9 | COc1cc(C(=O)NC2CCN(C)CC2)ccc1Nc1ncc2c(n1)N(C1CCCC1)CC(F)(F)C(=O)N2C | inactive | inactive
10 | CNC(=O)c1ccccc1Nc1nc(Nc2ccc(N3CCNCC3)cc2)ncc1Cl | inactive | inactive
11 | C=C1C(OC(C)=O)CCC2(C)CC3(OC)OC(=O)C(C)=C3CC12 (centres undefined) | inactive | inactive
12 | Cc1cc(NC(=O)Nc2ccc(F)c(F)c2)n(-c2ccccc2)n1 | inactive | inactive
13 | COC(=O)N[C@H](C(=O)N1[C@@H]2CC[C@@H](C2)[C@H]1c1nc2ccc(-c3ccc4c(c3)C(F)(F)c3cc(-c5cnc([C@@H]6CCC7(CC7)N6C(=O)[C@@H](NC(=O)OC)C(C)C)[nH]5)ccc3-4)cc2[nH]1)C(C)C | inactive | inactive
14 | COc1ccc([C@H]2CNC(=O)C2)cc1OC1CCCC1 | inactive | inactive
15 | CC[C@H](NC(=O)[C@H](CS(=O)(=O)CC1CC1)N[C@@H](c1ccc(F)cc1)C(F)(F)F)C(=O)C(=O)NC1CC1 | inactive | inactive
16 | COc1cc(/C=C/C(=O)O[C@H]2[C@H](O)[C@@H](CO)O[C@@]2(CO)O[C@H]2O[C@H](CO)[C@@H](O)[C@H](O)[C@H]2O)ccc1O | inactive | inactive
17 | CN[C@@H]1[C@H](O[C@H]2[C@H](O[C@@H]3[C@@H](O)[C@H](O)[C@@H](N=C(N)N)[C@H](O)[C@H]3N=C(N)N)O[C@@H](C)[C@]2(O)C=O)O[C@@H](CO)[C@H](O)[C@H]1O | inactive | inactive
18 | NC1CCC(Nc2cc(-c3cccc(NCc4cccc(F)c4)n3)c(Cl)cn2)CC1 (centres undefined) | inactive | inactive
19 | C=C1C(=O)O[C@H](CCC)[C@H]1C(=O)O | inactive | inactive
20 | C[C@@H]([C@@H](O)c1ccc(O)cc1)N1CCC(O)(c2ccccc2)CC1 | inactive | inactive
21 | COC(=O)C1(C)CCC2(C(=O)O)CCC3(C)C(=CCC4C5(C)CC(O)C(OC6OCC(O)C(O)C6O)C(C)(CO)C5CCC43C)C2C1 (centres undefined) | inactive | inactive
22 | CCCOC(c1cc2nccc(C(=O)O)c2[nH]1)c1ccccc1Cl (centres undefined) | inactive | inactive
23 | CCC1C(=O)N(C)c2cnc(Nc3ccc(C(=O)NC4CCC(N5CCN(CC6CC6)CC5)CC4)cc3OC)nc2N1C(C)C (centres undefined) | inactive | inactive
24 | C[C@@H]1O[C@@H](O[C@H]2[C@H](O)[C@@H](C(=O)O)O[C@@H](O[C@H]3CC[C@@]4(C)C(CC[C@]5(C)C4CC=C4C6CC(C)(C)CC[C@]6(C(=O)O)CC[C@]45C)C3(C)C)[C@@H]2O[C@@H]2OC[C@@H](O)[C@H](O)[C@H]2O)[C@H](O)[C@H](O)[C@H]1O (some centres undefined) | 8.91 µM (active) | 3.1 µM (active)
25 | Cc1cccc(S(=O)(=O)N2CCC[C@@H]2CCN2CCC(C)CC2)c1 | inactive | inactive
26 | COC(=O)CCc1cc2ccoc2c(OC)c1O[C@@H]1O[C@H](CO)[C@@H](O)[C@H](O)[C@H]1O | inactive | inactive
27 | CC(=O)O[C@@H]1c2c(C)coc2C(=O)[C@@]23O[C@@H]2CC[C@H](C)[C@@]13C | inactive | inactive
